Test results from the supplement of paper PMC11732987, “Enantioselective OTUD7B fragment discovery through chemoproteomics screening and high-throughput optimisation” (Communications Chemistry, 2025).

Key:
Test in all cases: log2 ratio of Biotin-Ahx-Ub-VS probe labelling (fragment/DMSO); higher = less target engagement (more negative = stronger competition), active = hit call of the paper (q ≤ 0.05, log2 ratio ≤ -1)
Details in all cases: compound concentration: 200 uM; treatment time: 3 h
[1] = target: T1, ALG13 (UniProt Q9NP73)
T1 sequence (whole entry): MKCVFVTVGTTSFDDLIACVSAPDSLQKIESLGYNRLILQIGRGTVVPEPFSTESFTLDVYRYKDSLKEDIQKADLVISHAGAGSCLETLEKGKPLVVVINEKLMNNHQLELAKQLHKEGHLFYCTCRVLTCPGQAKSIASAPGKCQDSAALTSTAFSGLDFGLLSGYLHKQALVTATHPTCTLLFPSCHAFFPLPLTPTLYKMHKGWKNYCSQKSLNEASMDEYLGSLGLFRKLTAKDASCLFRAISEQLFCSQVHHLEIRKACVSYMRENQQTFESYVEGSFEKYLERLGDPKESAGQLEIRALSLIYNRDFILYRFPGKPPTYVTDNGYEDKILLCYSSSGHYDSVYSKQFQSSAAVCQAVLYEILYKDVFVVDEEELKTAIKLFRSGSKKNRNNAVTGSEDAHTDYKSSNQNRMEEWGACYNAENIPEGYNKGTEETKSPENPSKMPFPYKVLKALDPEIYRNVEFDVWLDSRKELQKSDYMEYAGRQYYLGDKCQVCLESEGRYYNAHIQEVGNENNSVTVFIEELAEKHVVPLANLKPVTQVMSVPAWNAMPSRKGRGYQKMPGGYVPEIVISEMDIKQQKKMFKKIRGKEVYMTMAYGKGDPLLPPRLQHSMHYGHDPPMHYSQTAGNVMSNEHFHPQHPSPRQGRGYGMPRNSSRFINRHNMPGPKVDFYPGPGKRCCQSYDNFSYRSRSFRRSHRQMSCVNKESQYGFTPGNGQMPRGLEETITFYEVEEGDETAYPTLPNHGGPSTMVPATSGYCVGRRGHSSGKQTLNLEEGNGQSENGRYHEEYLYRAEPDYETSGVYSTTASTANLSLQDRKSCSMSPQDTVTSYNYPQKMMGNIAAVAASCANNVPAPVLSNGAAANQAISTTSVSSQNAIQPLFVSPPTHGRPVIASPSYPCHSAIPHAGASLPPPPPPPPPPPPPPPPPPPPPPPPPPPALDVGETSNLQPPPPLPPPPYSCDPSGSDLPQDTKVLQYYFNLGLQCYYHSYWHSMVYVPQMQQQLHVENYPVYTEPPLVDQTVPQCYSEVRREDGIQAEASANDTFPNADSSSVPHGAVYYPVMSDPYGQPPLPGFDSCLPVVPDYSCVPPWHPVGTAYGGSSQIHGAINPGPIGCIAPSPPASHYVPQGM
Method in brief: (§1)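 Triplicate samples of HEK293T lysate, 495 µg each, received fragment at 200 µM or vehicle for 3 h, followed by Biotin-Ahx-Ub-VS (0.5 µM final) for 1 h. After NeutrAvidin enrichment of labelled DUBs and LysC/trypsin digestion, peptides were run by diaPASEF LC-MS/MS. The values are average log2 fragment/vehicle ratios from global-median-normalised Spectronaut label-free quantities, tested by unpaired t-test on proteins having ≥2 unique peptides.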

[2] = target: ATXN3 (UniProt P54252)
Method in brief: as §1

[3] = target: T2, BAP1 (UniProt Q92560)
T2 sequence (whole entry): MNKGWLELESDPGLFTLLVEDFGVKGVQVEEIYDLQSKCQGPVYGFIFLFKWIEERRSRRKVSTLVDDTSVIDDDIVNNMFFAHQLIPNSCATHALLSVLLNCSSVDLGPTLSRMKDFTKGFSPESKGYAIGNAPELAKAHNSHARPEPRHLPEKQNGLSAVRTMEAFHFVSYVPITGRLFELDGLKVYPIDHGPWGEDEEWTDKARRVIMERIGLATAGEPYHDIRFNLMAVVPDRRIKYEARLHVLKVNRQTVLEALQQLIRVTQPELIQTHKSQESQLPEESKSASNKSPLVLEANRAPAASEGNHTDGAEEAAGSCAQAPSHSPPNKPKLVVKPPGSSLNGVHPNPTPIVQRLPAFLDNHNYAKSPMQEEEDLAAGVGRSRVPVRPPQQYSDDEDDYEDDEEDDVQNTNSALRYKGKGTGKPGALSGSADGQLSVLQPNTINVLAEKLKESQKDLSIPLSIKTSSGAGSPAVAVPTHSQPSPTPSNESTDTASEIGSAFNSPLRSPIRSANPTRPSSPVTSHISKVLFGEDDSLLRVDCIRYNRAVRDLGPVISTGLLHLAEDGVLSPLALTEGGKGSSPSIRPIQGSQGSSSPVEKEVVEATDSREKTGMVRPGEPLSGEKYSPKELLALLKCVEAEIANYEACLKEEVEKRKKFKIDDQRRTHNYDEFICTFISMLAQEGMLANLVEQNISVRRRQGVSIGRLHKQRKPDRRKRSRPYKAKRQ
Method in brief: as §1

[4] = target: EIF3F (UniProt O00303)
Method in brief: as §1

[5] = target: EIF3H (UniProt O15372)
Method in brief: as §1

[6] = target: T3, FAM105A (UniProt Q9NUU6)
T3 sequence (whole entry): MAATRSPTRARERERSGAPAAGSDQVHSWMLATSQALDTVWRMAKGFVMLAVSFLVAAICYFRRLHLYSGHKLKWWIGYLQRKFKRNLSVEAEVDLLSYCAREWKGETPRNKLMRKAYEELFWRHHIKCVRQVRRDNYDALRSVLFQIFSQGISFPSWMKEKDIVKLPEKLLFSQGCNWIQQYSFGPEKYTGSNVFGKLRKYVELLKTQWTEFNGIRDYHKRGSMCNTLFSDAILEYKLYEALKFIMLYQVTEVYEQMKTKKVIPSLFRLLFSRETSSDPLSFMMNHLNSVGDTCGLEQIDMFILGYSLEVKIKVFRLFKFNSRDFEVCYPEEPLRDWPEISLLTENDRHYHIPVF
Method in brief: as §1

[7] = target: OTUB1 (UniProt Q96FW1)
Method in brief: as §1

[8] = target: T4, OTUD4 (UniProt Q01804)
T4 sequence (whole entry): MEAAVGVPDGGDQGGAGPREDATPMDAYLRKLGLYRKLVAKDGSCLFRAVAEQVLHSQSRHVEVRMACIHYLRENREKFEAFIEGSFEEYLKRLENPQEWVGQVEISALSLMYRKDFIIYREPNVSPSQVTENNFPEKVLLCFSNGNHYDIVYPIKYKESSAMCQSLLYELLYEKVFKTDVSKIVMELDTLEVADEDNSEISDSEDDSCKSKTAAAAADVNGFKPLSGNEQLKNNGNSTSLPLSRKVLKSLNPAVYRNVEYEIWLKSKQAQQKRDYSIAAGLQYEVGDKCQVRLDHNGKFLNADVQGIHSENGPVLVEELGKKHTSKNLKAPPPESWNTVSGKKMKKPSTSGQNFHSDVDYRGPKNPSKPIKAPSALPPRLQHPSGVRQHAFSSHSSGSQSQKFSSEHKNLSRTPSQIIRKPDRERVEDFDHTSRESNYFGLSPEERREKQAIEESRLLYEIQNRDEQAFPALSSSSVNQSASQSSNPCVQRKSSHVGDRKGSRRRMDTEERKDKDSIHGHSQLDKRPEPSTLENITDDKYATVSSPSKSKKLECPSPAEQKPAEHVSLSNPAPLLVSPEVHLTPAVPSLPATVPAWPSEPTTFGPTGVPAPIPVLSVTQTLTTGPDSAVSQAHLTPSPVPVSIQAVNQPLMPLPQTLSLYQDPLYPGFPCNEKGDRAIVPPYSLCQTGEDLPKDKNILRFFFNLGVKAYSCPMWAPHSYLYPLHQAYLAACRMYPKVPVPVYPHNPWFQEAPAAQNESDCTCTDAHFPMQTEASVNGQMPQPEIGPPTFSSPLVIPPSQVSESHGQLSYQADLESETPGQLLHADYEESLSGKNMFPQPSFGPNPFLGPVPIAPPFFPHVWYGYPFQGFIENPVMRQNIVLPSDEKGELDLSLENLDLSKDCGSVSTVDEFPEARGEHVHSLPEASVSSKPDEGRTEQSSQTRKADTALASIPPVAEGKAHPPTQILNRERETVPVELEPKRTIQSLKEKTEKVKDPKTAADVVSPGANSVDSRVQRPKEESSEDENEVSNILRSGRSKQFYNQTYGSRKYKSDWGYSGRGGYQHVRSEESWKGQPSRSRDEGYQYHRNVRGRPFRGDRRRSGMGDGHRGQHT
Method in brief: as §1

[9] = target: T5, OTUD5 (UniProt Q96G74)
T5 sequence (whole entry): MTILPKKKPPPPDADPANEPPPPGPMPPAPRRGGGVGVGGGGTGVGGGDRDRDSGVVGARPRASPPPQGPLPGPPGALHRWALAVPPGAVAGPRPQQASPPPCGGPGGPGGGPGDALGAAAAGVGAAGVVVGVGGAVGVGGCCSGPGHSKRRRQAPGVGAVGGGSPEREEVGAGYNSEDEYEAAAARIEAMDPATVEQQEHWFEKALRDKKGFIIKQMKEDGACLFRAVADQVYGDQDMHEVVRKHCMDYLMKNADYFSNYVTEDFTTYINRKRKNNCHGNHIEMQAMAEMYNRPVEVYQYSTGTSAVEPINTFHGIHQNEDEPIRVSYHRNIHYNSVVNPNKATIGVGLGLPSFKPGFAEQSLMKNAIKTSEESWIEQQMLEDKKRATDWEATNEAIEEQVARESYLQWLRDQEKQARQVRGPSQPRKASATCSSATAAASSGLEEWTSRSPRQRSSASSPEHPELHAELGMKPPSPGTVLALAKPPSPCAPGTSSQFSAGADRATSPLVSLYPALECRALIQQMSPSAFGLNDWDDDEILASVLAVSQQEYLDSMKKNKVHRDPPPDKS
Method in brief: as §1

Measured: log2 ratio of Biotin-Ahx-Ub-VS probe labelling

EIF3H, sequence (O15372 whole entry): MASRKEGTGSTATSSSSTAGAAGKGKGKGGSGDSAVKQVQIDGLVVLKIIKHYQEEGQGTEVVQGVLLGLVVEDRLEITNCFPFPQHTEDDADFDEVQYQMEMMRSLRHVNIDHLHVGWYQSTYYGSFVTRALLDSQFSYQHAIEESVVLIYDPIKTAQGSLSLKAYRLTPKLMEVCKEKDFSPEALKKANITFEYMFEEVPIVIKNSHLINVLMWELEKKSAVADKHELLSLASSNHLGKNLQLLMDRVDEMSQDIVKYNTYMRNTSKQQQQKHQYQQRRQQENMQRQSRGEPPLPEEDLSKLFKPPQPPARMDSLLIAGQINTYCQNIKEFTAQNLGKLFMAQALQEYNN
EIF3F, sequence (O00303 whole entry): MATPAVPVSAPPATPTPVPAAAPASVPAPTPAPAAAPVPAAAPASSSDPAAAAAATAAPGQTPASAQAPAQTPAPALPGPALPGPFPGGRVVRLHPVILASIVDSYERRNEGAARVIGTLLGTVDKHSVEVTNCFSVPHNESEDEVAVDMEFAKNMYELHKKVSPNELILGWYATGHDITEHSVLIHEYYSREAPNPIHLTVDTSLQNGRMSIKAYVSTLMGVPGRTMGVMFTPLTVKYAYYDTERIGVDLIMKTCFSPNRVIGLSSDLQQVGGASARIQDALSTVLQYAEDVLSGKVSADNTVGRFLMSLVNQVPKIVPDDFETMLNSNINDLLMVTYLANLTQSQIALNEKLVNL
ATXN3, sequence (P54252 whole entry): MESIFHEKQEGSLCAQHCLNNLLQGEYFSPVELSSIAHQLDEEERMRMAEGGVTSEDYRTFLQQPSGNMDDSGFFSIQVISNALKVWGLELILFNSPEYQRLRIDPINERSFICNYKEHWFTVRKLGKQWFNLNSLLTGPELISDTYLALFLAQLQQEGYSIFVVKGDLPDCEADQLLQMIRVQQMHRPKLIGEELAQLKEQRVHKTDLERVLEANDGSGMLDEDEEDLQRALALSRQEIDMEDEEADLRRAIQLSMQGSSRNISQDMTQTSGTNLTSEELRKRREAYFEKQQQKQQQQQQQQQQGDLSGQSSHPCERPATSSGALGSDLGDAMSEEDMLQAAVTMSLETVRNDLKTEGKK
OTUB1, sequence (Q96FW1 whole entry): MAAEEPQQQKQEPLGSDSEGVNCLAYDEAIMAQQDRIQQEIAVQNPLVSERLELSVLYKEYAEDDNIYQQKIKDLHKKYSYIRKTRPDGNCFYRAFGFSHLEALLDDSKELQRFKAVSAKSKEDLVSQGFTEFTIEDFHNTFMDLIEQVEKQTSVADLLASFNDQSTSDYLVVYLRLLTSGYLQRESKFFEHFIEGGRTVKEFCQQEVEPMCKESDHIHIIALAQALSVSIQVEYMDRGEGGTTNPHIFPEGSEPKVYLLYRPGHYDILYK

O=C(CCl)N1CCCC2CCCCC21 (centres undefined)
inactive: [1] -0.21 | [2] -0.321 | [3] -0.281 | [4] -0.196 | [5] 0.299 | [6] 0.212 | [7] 0.0815 | [8] -0.106 | [9] -0.314
